High-throughput results: PubChem BioAssay, National Center for Advancing Translational Sciences (NCATS)
ELG1 genotox – inducers of genotoxicity in HEK293T ELG1-luciferase cells; Potency, µM (highest dose often 46 µM), hits mostly activators; 330,000 compounds, 1.3% hits; HEK293T ELG1-luciferase reporter, luminescence, 16 h; further: nearly all actives have a fitted effect of over 60% in size
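Screening used a luciferase reporter fused to human ELG1 in HEK293T cells. Luminescence was read on a CCD plate imager after 16 hr exposure and 30 min ONE-Glo incubation.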
SMN2 splice enh – increases expression of the SMN2 splice variant; HEK293 SMN2-luciferase splicing reporter, luminescence, 30-36 h; Potency, µM (doses to about 46.1 µM), actives largely listed as activators; 210,000 compounds, 2.8% hits; AID 1458; further: nearly all actives have a fitted effect of over 55% in size
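qHTS luciferase splicing reporter: luminescence rises when SMN2 exon 7 is included in transfected HEK293 cells. Compound exposure lasted 30-36 h at 37C, with 4.5 mM final sodium butyrate as control, followed by a ONE-Glo read.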
ELG1 repair inh – inhibitors of ELG1-dependent DNA repair in HEK293T cells. 330,000 compounds, 2.3% hits. HEK293T ELG1-luciferase reporter, luminescence, 16 h; DNA damage induced by 5-fluorouridine. Potency, µM (titrated, usually from 46.1 µM), hits mostly inhibitors; further: nearly all actives have a fitted effect of over 55% in size
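DMSO vehicle served as the neutral condition. Each well held 2,000 cells given 5-fluorouridine plus compound; after 16 hr at 37 °C/5% CO2, ONE-Glo was added and luciferase measured 30 min later.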
FLuc counter – firefly luciferase modulation, counter-screen for miR-21 project; purified FLuc, Km substrates, luminescence inhibition; Potency, µM (series often up to 57.5 µM), usual class: inhibitors; 360,000 compounds, 6.9% hits; AID 588342; further: nearly all actives have a fitted effect of over 55% in size
Target sequence (P08659 whole entry, looked up): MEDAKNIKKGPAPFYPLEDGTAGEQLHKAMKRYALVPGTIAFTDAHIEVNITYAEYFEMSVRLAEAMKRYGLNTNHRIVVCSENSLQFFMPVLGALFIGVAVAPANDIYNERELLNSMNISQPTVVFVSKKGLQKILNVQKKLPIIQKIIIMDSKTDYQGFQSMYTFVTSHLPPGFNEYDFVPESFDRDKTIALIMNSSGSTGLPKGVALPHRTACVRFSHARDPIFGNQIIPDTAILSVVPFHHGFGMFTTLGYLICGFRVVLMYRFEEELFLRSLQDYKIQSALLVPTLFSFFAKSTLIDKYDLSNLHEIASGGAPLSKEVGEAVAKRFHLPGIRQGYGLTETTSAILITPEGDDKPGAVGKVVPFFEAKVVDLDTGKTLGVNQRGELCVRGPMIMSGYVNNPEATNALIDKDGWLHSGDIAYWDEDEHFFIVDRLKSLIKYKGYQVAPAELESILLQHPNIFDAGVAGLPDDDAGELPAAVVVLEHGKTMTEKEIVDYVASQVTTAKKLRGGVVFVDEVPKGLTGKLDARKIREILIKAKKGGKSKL
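Biochemical qHTS of compounds, final roughly 60 µM downward over six points, against 10 nM purified firefly luciferase using Km concentrations of substrates (10 uM D-luciferin, 10 uM ATP) in Tris acetate pH 7.5 buffer; luminescence output.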
NPC1 prom act – activators of NPC1 promoter; Huh7 NPC1 promoter luciferase reporter, 24 h; 320,000 compounds, 2.4% hits; AID 485313; Potency, µM (series often up to 9.22 µM), most hits filed as activators; further: nearly all actives have a fitted effect of over 60% in size
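NPC1 promoter–luciferase Huh7 cells; 24 h compound; luminescence.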
Rab9 promoter act – activators of Rab9 promoter | AID 485297 | Potency, µM (titrated, usually from 9.22 µM), usual class: activators | Huh7 Rab9 promoter-luciferase reporter, luminescence, 24 h | 320,000 compounds, 2.8% hits; further: nearly all actives have a fitted effect of over 60% in size
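Stable Rab9-luc Huh7, 1500 cells/well, 2 h settle; cmpd in DMSO, 24 h, 37 °C/5% CO2; luciferase reagent 10 min RT; luminescence.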
Each line names hits and unclear results; the compound was inactive in the other large screens. Hits are enriched below; roughly 9.4% of the tested compounds scored in any of these assays. The call rests on the fitted dose curve; in most records, active means well fitted curve in the direction sought with a large enough effect; inconclusive means small, poorly fitted or top-dose-only effect, or another doubt; inactive means no such curve, though single readings can be large; an effect the other way counts as inactive or inconclusive.

N#CC1=C(Nc2ccc(Br)cc2)CCC1	ELG1 genotox inconclusive (no result: SMN2 splice enh)
Cc1cccc(Nc2nc(Nc3cccc(C)c3)nc(N3CCOCC3)n2)c1	none (no result: ELG1 genotox, ELG1 repair inh, NPC1 prom act, Rab9 promoter act)
CCC(=O)NCc1cc(-c2nn(C)c(=O)c3ccccc23)ccc1C	none
COc1ccc(NC(=O)N2CC3(CCN(C(=O)c4ccco4)CC3)C2)cc1	none (no result: ELG1 genotox, ELG1 repair inh, FLuc counter, NPC1 prom act, Rab9 promoter act)
COc1ccc(-n2nc(C(=O)NCC(=O)NCCC3=CCCCC3)c3ccccc3c2=O)cc1	ELG1 repair inh 16µM (no result: SMN2 splice enh)
CCOC(=O)[C@H]1[C@H]2COc3ccc(Br)cc3[C@@H]2N2C(=O)CN(Cc3ccco3)C(=O)[C@@]12C	none (no result: SMN2 splice enh)
CC(C)COc1ccc(C(=O)Nc2ccc([N+](=O)[O-])cc2)cc1	ELG1 repair inh 1.5µM
CC(C)OC(=O)c1c(NC(=O)c2cccc(C(F)(F)F)c2)sc2c1CCCC2	none (no result: ELG1 genotox, ELG1 repair inh, NPC1 prom act, Rab9 promoter act)
CCC(C)NC(=O)c1ccc(Cn2c(=O)c3cccn3c3cccnc32)cc1 (centres undefined)	none (no result: ELG1 genotox, SMN2 splice enh, ELG1 repair inh, NPC1 prom act, Rab9 promoter act)
COc1ccccc1CNc1nc2c(S(=O)(=O)c3ccccc3)nnn2c2ccc(Cl)cc12	none (no result: ELG1 genotox, ELG1 repair inh, NPC1 prom act, Rab9 promoter act)
Cc1ccc(C2CC(=O)N(Cc3ccccc3F)c3c2c(C)nn3-c2nc(C)cc(C)n2)cc1 (centres undefined)	none (no result: ELG1 genotox, SMN2 splice enh, ELG1 repair inh, NPC1 prom act, Rab9 promoter act)
Cc1cc(Nc2ccc(C)c(Cl)c2)n2nc(Cc3ccccc3)nc2n1	none (no result: ELG1 genotox, ELG1 repair inh, NPC1 prom act, Rab9 promoter act)
CC1CCc2c(C(=O)NCc3cccnc3)csc2C1 (centres undefined)	ELG1 repair inh inconclusive
Cc1nc2cc(NS(=O)(=O)c3ccc(Br)cc3)ccc2n1C	ELG1 repair inh 20.6µM (no result: SMN2 splice enh)
CCN(CC)CCCN=Cc1c(-c2ccccc2)[nH]n(-c2nc3ccccc3s2)c1=O	ELG1 repair inh inconclusive, FLuc counter inconclusive (no result: SMN2 splice enh)
Cc1csc2nc(COC(=O)c3ccccc3NC(=O)c3ccc(C(C)(C)C)cc3)cc(=O)n12	FLuc counter 2.69µM (no result: ELG1 genotox, SMN2 splice enh, ELG1 repair inh, NPC1 prom act, Rab9 promoter act)
Cc1cc(C)nc(SCC(=O)N/N=C/c2cc(C)n(-c3ccccc3C)c2C)n1	FLuc counter 17µM
O=C(c1ccc(Cl)s1)N1CCc2ccccc21	ELG1 genotox 6.51µM, SMN2 splice enh 22.4µM, ELG1 repair inh inconclusive, FLuc counter 3.79µM, NPC1 prom act inconclusive, Rab9 promoter act 2.51µM
COC(=O)c1ccc(Sc2ccc(C)cc2)c(N)c1	ELG1 repair inh inconclusive, FLuc counter 19µM
COc1c(C)cccc1C(=O)Nc1ccc(OCC(=O)N2CCOCC2)cc1C	FLuc counter 13µM (no result: SMN2 splice enh)
CCOc1ccc(NC(=O)C(=O)NCC(c2cccnc2)N2CCc3ccccc32)cc1 (centres undefined)	none (no result: ELG1 genotox, SMN2 splice enh, ELG1 repair inh, NPC1 prom act, Rab9 promoter act)
CSc1ccc(CCNC(=O)C2CCCN(c3ncnc4c3nc3n4CCCCC3)C2)cc1 (centres undefined)	ELG1 repair inh 8.2µM (no result: SMN2 splice enh)
Cc1ccc(NC(=O)c2ccc3nc(N4CCOCC4)sc3c2)c(Cl)c1	ELG1 repair inh inconclusive (no result: SMN2 splice enh)
CC(=O)c1sc(-c2ccc(F)cc2)cc1NS(=O)(=O)c1ccc(C)cc1	ELG1 repair inh 18µM (no result: SMN2 splice enh)
c1ccc(-c2cn3c(n2)CCC3)cc1	ELG1 repair inh inconclusive
Cc1ccccc1CNC(=O)Cc1ccc(NC(=O)N2CCCCc3ccccc32)cc1	none (no result: ELG1 genotox, SMN2 splice enh, ELG1 repair inh, NPC1 prom act, Rab9 promoter act)
C/C(=N\NC(=O)c1cccc(Br)c1)c1ccccn1	ELG1 genotox inconclusive, ELG1 repair inh inconclusive, FLuc counter 13.5µM (no result: SMN2 splice enh)
O=C(COc1ccc(Cl)cc1)Nc1cccc(S(=O)(=O)NC2=NCCCCC2)c1	FLuc counter 15µM (no result: SMN2 splice enh)
CCN1CCN(CCc2nc3cc(NC(=O)COc4ccc(Cl)cc4)ccc3n2C)CC1	none (no result: SMN2 splice enh)
O=C(Nc1sc2c(c1C(=O)O)CCC2)c1ccco1	ELG1 genotox inconclusive, SMN2 splice enh inconclusive, ELG1 repair inh inconclusive, FLuc counter inconclusive
Cc1cccc(NC(=O)CSc2nnc(NC(=O)CN3CCCCC3)s2)c1	none
Cc1ccccc1C(=O)Nc1ccc2c(c1)OCCO2	ELG1 genotox 1.8µM, ELG1 repair inh inconclusive, FLuc counter 2.4µM, NPC1 prom act 0.5µM, Rab9 promoter act 0.4µM (no result: SMN2 splice enh)
COc1ccc(Nc2oc(/C=C/c3cc(OC)c(OC)c(OC)c3)nc2C#N)cc1	none (no result: ELG1 genotox, ELG1 repair inh, NPC1 prom act, Rab9 promoter act)
COc1ccc(CCNc2nc(-c3ccccn3)cs2)cc1OC	ELG1 repair inh 18µM (no result: SMN2 splice enh)
Cn1nc(C(=O)NCc2ccc(F)cc2)c2ccccc2c1=O	SMN2 splice enh 18µM, ELG1 repair inh inconclusive
CCOc1ccc(OCCC(=O)OCC(=O)Nc2ccc3c(c2)OCO3)cc1	ELG1 repair inh inconclusive, FLuc counter 24µM (no result: SMN2 splice enh)
COc1ccccc1CN(Cc1cc2cc3c(cc2[nH]c1=O)OCCO3)Cc1nnnn1Cc1ccco1	ELG1 repair inh 21µM
O=C1OC(c2ccc(Cl)cc2)=C/C1=C/c1cccnc1	none (no result: SMN2 splice enh)
O=[N+]([O-])c1ccc(N=Nc2ccc(O)cc2O)cc1	FLuc counter 6µM
COc1ncc2nc(CCc3ccccc3)c(=O)n(Cc3cccs3)c2n1	none (no result: ELG1 genotox, ELG1 repair inh, FLuc counter, NPC1 prom act, Rab9 promoter act)
O=C(CSc1nnc(CNC(=O)c2ccccc2)o1)NCC1CCCO1 (centres undefined)	none (no result: SMN2 splice enh)
COc1ccccc1-c1ccc(SCc2ccccc2F)nn1	ELG1 repair inh inconclusive, FLuc counter 13.5µM, Rab9 promoter act inconclusive
